Screens from PubChem BioAssay.
Compounds with a hit are over-represented: about 4.6% of the library has one in this group of screens.
sEH activator = activators of human soluble epoxide hydrolase | 91,000 tested, 0.04% active | activation, % at 2 µM | AID 717 | P34913 | purified human sEH enzymatic activity, activator screen; in the data active = activation above about 37%
HUVEC tox IL1B = toxic to HUVEC cells under IL-1B stimulation; HUVEC cell count loss, Hoechst imaging, IL-1B stimulated; 94,000 tested, 0.41% active; cell count reduction, % at 2 µM;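 active = cell count reduction more than 3 SD above the screen-wide mean, cut at about 70% in these data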
NFkB transloc inh = blocks IL-1B driven NFkB nuclear translocation in HUVEC cells; HUVEC IL-1B NFkB p65 nuclear translocation imaging; inhibition, % at 2 µM; 94,000 tested, 0.43% active; AID 796;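 active = inhibition above about 30% together with a positive call from visual inspection of the well image, limit read from the data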;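 note: nuclear over cytoplasmic p65 intensity ratio measured by imaging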
NFkB transloc pot = enhances IL-1B driven NFkB nuclear translocation. HUVEC IL-1B NFkB p65 nuclear translocation imaging. activation, % at 2 µM. 94,000 tested, 0.3% active. AID 819;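 active = activation above 40%, about the mean plus 3 SD, also judged a hit on visual image review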;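 note: percent activation is computed from the nuclear over cytoplasmic p65 intensity ratio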
Cav3 T inh = inhibitors of human Cav3.2 T-type calcium channel; O95180; Cav3.2-expressing cells, Fluo-4 calcium fluorescence FDSS; stronger effect = lower value; B-score at 10 µM; 100,000 tested, 4% active;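 active = single-dose well whose peak fluorescence ratio is a statistical outlier from its plate by either plate-standardised score or position-corrected B-score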
sEH inh = blocks human soluble epoxide hydrolase activity | recombinant human sEH enzymatic activity assay | inhibition, % at 2 µM | 91,000 tested, 0.34% active | AID 707; in the data active = inhibition above about 80%
A number is an active result; – = inactive; · = no result given.

SMILES	sEH activator	HUVEC tox IL1B	NFkB transloc inh	NFkB transloc pot	Cav3 T inh	sEH inh
CCOC(=O)C1CCN(CC(=O)Nc2c(C(=O)OC)[nH]c3ccc(Cl)cc23)CC1	–	–	–	–	–	–
COC(=O)c1cc(NCc2ccccc2F)ccc1N1CCOCC1	–	–	–	–	–	–
Cc1ccc(-c2nnc(SCC(=O)N3CCCC3)o2)cc1	–	–	–	–	–	–
Cc1ccc2[nH]c(=O)c(C(c3nnnn3C3CCCC3)N(Cc3cccnc3)Cc3ccco3)cc2c1 (centres undefined)	–	–	–	–	–	–
CCCCSc1nc2sc3c(c2c(=O)[nH]1)CCC3	–	–	–	–	–	–
CCOc1ccc(N2CC(C(=O)Nc3ccc(F)cc3F)CC2=O)cc1 (centres undefined)	–	–	–	–	–	–
O=C(NC(=S)N1CCN(c2c(Cl)cccc2[N+](=O)[O-])CC1)c1cccs1	–	–	–	–	-4.3	–
Cc1cc(C(=O)CSc2n[nH]c(N)n2)c(C)n1-c1cccc(F)c1	–	–	–	–	–	–
CCOC(=O)c1c(C)c(C(=O)N2CCN(c3cccc(Cl)c3)CC2)c(C)n1C	·	–	–	–	–	·
NC(=O)SCC(=O)Nc1cccc(Cl)c1	–	–	–	–	-5.4	–
Cc1csc(SCC(=O)Nc2nc(-c3ccccc3)cs2)n1	–	–	–	–	-6	–
N#Cc1cn(CCCOc2ccccc2)c2ccccc12	–	–	–	–	–	–
CCOC(=O)C1=C(C)Nc2nc3ccccc3n2C1c1ccccc1 (centres undefined)	–	–	–	–	–	–
O=C(c1ccc2ccccc2c1)N1CCN(c2ccc([N+](=O)[O-])c(N3CCOCC3)c2)CC1	–	–	–	45	–	–
Cc1onc(-c2ccccc2)c1C(=O)Nc1cccc(OC(C)C)c1	–	–	–	–	–	–
CC(=O)c1ccc(NC(=O)CCC(=O)OCC(F)(F)C(F)F)cc1	–	–	–	–	–	–
Cc1cc(C)c(S(=O)(=O)N2CCCCC2)cc1N(C)S(=O)(=O)c1ccc(Cl)cc1	–	–	–	–	–	–
COc1ccc(C2C(C(=O)c3sc(C)nc3C)=C(O)C(=O)N2CCN(C)C)cc1 (centres undefined)	–	–	–	–	–	–
Cc1nn(C)c(C)c1S(=O)(=O)N1CCC(C(=O)NCC2COc3ccccc3O2)CC1 (centres undefined)	·	–	–	42	–	·
CCOC(=O)c1oc2ccccc2c1CN1CCN(C(=O)c2ccccc2)CC1	·	·	·	·	–	·
COc1ccc(CN(C(=O)CN2C(=O)C(C)Oc3ccccc32)C2CCCC2)c(OC)c1 (centres undefined)	–	–	–	–	-4.4	–
CC1CC(C)CN(S(=O)(=O)c2ccc(C(=O)Nc3nnc(-c4cccs4)o3)cc2)C1 (centres undefined)	–	–	–	–	·	–
CCOC(=O)C1CCCN(CC(=O)Nc2c(C(=O)OC)[nH]c3ccc(Br)cc23)C1 (centres undefined)	–	–	–	–	-4.3	–
CCN(CCCNC(=O)CCCn1c(=O)[nH]c2ccccc2c1=O)c1cccc(C)c1	–	–	–	–	-5.5	–
Cc1cc(NC(=O)CSc2cn(CCNC(=O)c3ccc(Cl)cc3)c3ccccc23)no1	·	·	·	·	-6.1	·
SMILES	sEH activator	HUVEC tox IL1B	NFkB transloc inh	NFkB transloc pot	Cav3 T inh	sEH inh
Cc1cc(C)c(S(=O)(=O)N2CCCCC2)c(C)c1N(C)S(=O)(=O)c1ccccc1	–	–	–	–	-4.3	–
Cc1cccc(CCNC(=O)C2CCCN(S(=O)(=O)c3cccc4nsnc34)C2)c1 (centres undefined)	·	·	·	·	–	·
O=C(N/N=C/c1ccc(O)cc1)c1csc2ccccc12	–	–	–	–	–	84.1
CCOc1ccccc1NC(=O)C1CCCN(S(=O)(=O)c2ccc(OC)c(C)c2)C1 (centres undefined)	–	–	–	–	-4.6	–
COc1ccc(O)c(/C=N/Nc2nc(Nc3ccccc3)nc(-n3nc(C)cc3C)n2)c1	–	–	–	–	-4.4	–
CCCCc1cc(=O)oc2cc(OCC(=O)N(CC)CC)c(Cl)cc12	·	·	·	·	-3.1	·
CN(C)S(=O)(=O)c1ccc(C(=O)NCc2cccs2)cc1	–	–	–	–	–	–
COc1ccc(C2C(C#N)=C(C)NC3=C2C(=O)c2ccccc23)cc1 (centres undefined)	·	·	·	·	–	·
Cc1ccc(CN2C(=O)CCSc3ccc(Cl)cc32)cc1	–	–	–	–	-4.9	–
Cn1c(=O)c2c(SCC(=O)N3CCCc4ccccc43)nc(CC(C)(C)C)nc2n(C)c1=O	–	–	–	42.4	·	–
Cn1cc(C(=O)c2ccc(Cl)cc2Cl)cc1C(=O)N/N=C(\N)COc1ccc(Cl)cc1Cl	–	–	–	–	·	–
Cc1oc2c(CN3CCCC3)c(O)ccc2c(=O)c1Oc1ccccc1Br	–	–	–	–	–	–
COc1ccccc1N1C(=O)c2ccccc2NC1c1ccncc1 (centres undefined)	–	–	–	–	·	–
CCN(CC)S(=O)(=O)c1cccc(NC(=O)COC(=O)CCc2nc3ccccc3s2)c1	–	–	–	–	–	–
O=C1c2ccccc2NC(c2cccc(Cl)c2)N1N=C1CCCCCC1 (centres undefined)	–	–	–	–	-3.9	–
O=C(NCC1CCCO1)c1ccc(S(=O)(=O)N2CCC(c3nc4ccc(Cl)cc4[nH]3)CC2)cc1 (centres undefined)	–	–	–	–	–	81
Cc1cc(-c2ccccc2)nc(N2CCC(C(=O)NCc3ccccc3Cl)CC2)n1	–	–	–	–	–	82
COc1ccccc1CN1CC(C(=O)N2CCN(c3ccc(F)cc3)CC2)CC1=O (centres undefined)	–	–	–	41.1	·	–
CCCCCCc1cc2cc(C(=O)NC)c(=N)oc2cc1O	–	–	–	–	-9.3	–
O=C(/C=C/c1ccc(Cl)cc1)N1CCN(c2ccc(Cl)cc2[N+](=O)[O-])CC1	–	–	–	–	-7.5	–
CC(C)(C)c1cc(C(C)(C)C)cc(S(=O)(=O)CCc2ccccn2)c1	–	–	–	–	-6.9	–
Cc1cc(C)n(-c2nc(SCC(=O)Nc3nccs3)c3c4c(sc3n2)COC(C)(C)C4)n1	–	–	–	–	·	–
CCCCNC(=O)c1sc2ncnc(N3CCc4ccccc4C3)c2c1C	–	–	–	–	-5.1	–
COc1ccc(-c2nnc(SCC(=O)N3c4ccccc4Sc4ccccc43)o2)cc1	–	–	–	–	-5.6	–
